Test results published in PubChem BioAssay (NCATS).
Results filed as inconclusive are left out. Values without a mark were called inactive. Calls come from the whole dose curve; as a rule, active = well fitted curve in the direction sought with a large enough effect; inconclusive = small, poorly fitted or top-dose-only effect, or another doubt; inactive = no such curve, though single readings can be large; an effect the other way counts as inactive or inconclusive.

Experiment: MultiTox-Fluor Cytotoxicity Assay - LYMP1-001 - Dead Cells (AID 946);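 note: 0% = DMSO and 100% = tetraoctylammonium bromide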
Conditions: LYMP1-001 lymphoblastoid cells, dead-cell protease fluorescence; series mostly up to 92.2 µM; cytotoxicity (dead cells): at the top concentration
In short: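 In this qHTS, 15 uM tetraoctylammonium bromide defined 100% and DMSO defined basal activity. Lymphoblastoid cells (LYMP1-001, 2500 per well) received compound for 16 hr at 37 C before a fluorogenic dead-cell substrate readout at 485/520 nm.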

SMILES | cytotoxicity (dead cells)
Oc1cccc(Cl)c1Cl | -15%
CCC/C=N/O | -2.95%
Nc1cccc2ccccc12 | 5.43%
Cc1cnc[nH]1 | 7.75%
CN(C)N=O | -7.76%
COc1c(C(C)(C)C)cc([N+](=O)[O-])c(C)c1[N+](=O)[O-] | -25.5%
C=C(Cl)CCl | -9.59%
ClCCOCOCCCl | -10.5%
CC12CC1(C)C(=O)N(c1cc(Cl)cc(Cl)c1)C2=O (stereo not given) | -0.214%
CC(C)(Cl)[N+](=O)[O-] | 4.24%
Cl/C=C/Cl | 3.94%
CCCCOCC1CO1 (stereo not given) | 12.6%
O=C(O)c1cccc(Cl)c1 | -6.38%
C1CC2OC2CC1C1CO1 (stereo not given) | 16.5%
Brc1cccc(-c2ccccc2)c1 | 1.9%
Oc1c(Cl)cccc1Cl | -12.7%
ClCCOCCCl | -5.26%
CCNCC | 7.41%
CC(C)C#N | 6.51%
Cl/C=C\Cl | -8.09%

SMILES | cytotoxicity (dead cells)
c1ccc2c(c1)CCNC2 | -11.5%
CCBr | -15.4%
O=[N+]([O-])c1ccc(Cl)c(Cl)c1Cl | -9.9%
N#CCCC#N | -3.14%
Cc1ccccc1[N+](=O)[O-] | -0.103%
OCCBr | 18.5%
C=CC(=O)OCCN(C)C | 4.21%
CC(C)(C)C(O)(CCc1ccc(Cl)cc1)Cn1cncn1 (stereo not given) | 10.4%
N#CCCCCC#N | -16.3%
CN=C=O | 0.126%
c1ccc(C2CO2)cc1 (stereo not given) | -3.06%
CCCCCC[N+](=O)[O-] | 6.22%
OCC(Cl)CCl (stereo not given) | -4.53%
COc1ccc(C=O)cc1 | -1.44%
Nc1ccc(Cl)c(Cl)c1 | -13.4%
CC(=O)[O-].CC(=O)[O-].CC(=O)[O-].[Cr+3] | -20.6%
CC(=O)CCC(C)=O | 5.31%
C=CC(=O)OCC(CC)CCCC (stereo not given) | 1.57%
CC(C#N)CCC#N (stereo not given) | -18.3%

Experiment: MultiTox-Fluor Cytotoxicity Assay - LYMP1-001 - Live Cells (AID 947);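 note: 0% = DMSO only and full inhibition = tetraoctylammonium bromide control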
Conditions: LYMP1-001 lymphoblastoid cells, live-cell protease fluorescence viability; series mostly up to 92.2 µM; activity change, negative = cytotoxicity: at the top concentration

SMILES | activity change, negative = cytotoxicity
CCC/C=N/O | 14.7%
Nc1cccc2ccccc12 | -20.9%
Cc1cnc[nH]1 | 11.8%
CN(C)N=O | -11.7%
C=C(Cl)CCl | -6.16%
ClCCOCOCCCl | -1.33%
CC12CC1(C)C(=O)N(c1cc(Cl)cc(Cl)c1)C2=O (stereo not given) | 9.82%
CC(C)(Cl)[N+](=O)[O-] | 14.3%
Cl/C=C/Cl | 2%
CCCCOCC1CO1 (stereo not given) | 1.26%
O=C(O)c1cccc(Cl)c1 | 10.7%
C1CC2OC2CC1C1CO1 (stereo not given) | 8.26%
Brc1cccc(-c2ccccc2)c1 | 9.54%
ClCCOCCCl | -0.971%
CCNCC | 5.57%
c1ccc2c(c1)CCNC2 | -14.6%
O=[N+]([O-])c1ccc(Cl)c(Cl)c1Cl | -23.7%
N#CCCC#N | 1.91%
Cc1ccccc1[N+](=O)[O-] | 7.58%
C=CC(=O)OCCN(C)C | -17.6%
CC(C)(C)C(O)(CCc1ccc(Cl)cc1)Cn1cncn1 (stereo not given) | 3.59%
N#CCCCCC#N | -12%
CN=C=O | -4.27%
c1ccc(C2CO2)cc1 (stereo not given) | 0.284%
CCCCCC[N+](=O)[O-] | -2.1%
OCC(Cl)CCl (stereo not given) | -0.377%
COc1ccc(C=O)cc1 | 2.81%
CC(=O)CCC(C)=O | 2.73%
CC(C#N)CCC#N (stereo not given) | -26.9%

Experiment: Cell Viability - LYMP1-002 - Assay at 16 hr (AID 948);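 note: 0% = DMSO alone and full effect = 92 µM tetraoctylammonium bromide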
Conditions: LYMP1-002 lymphoblastoid cell viability; series mostly up to 92.2 µM; activity change, negative = cytotoxicity: at the top concentration
In short: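 Human lymphoblastoid cells (LYMP1-002), 2500/well, were preincubated 5 hr at 37 C, then exposed to compounds for 16 hr at 37 C in complete medium. Cellular ATP was read by CellTiter-Glo luminescence after 30 min at room temperature; AC50 from Hill fits.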

SMILES | activity change, negative = cytotoxicity
Oc1cccc(Cl)c1Cl | -3.63%
CCC/C=N/O | -4.84%
Nc1cccc2ccccc12 | -7.82%
Cc1cnc[nH]1 | -5.24%
CN(C)N=O | -10.7%
COc1c(C(C)(C)C)cc([N+](=O)[O-])c(C)c1[N+](=O)[O-] | -6.31%
C=C(Cl)CCl | -7.99%
ClCCOCOCCCl | -1.1%
CC12CC1(C)C(=O)N(c1cc(Cl)cc(Cl)c1)C2=O (stereo not given) | -3.28%
CC(C)(Cl)[N+](=O)[O-] | 1.09%
Cl/C=C/Cl | -1.48%
CCCCOCC1CO1 (stereo not given) | 1.67%
O=C(O)c1cccc(Cl)c1 | 1.21%
C1CC2OC2CC1C1CO1 (stereo not given) | -2.79%
Brc1cccc(-c2ccccc2)c1 | 2.24%
Oc1c(Cl)cccc1Cl | -5.55%
ClCCOCCCl | 0.695%
CCNCC | 0.0376%
CC(C)C#N | -0.755%
Cl/C=C\Cl | -2.3%

SMILES | activity change, negative = cytotoxicity
c1ccc2c(c1)CCNC2 | 0.0604%
CCBr | -5.71%
O=[N+]([O-])c1ccc(Cl)c(Cl)c1Cl | -0.363%
N#CCCC#N | -6.21%
Cc1ccccc1[N+](=O)[O-] | -2.28%
OCCBr | -0.352%
C=CC(=O)OCCN(C)C | -5.65%
CC(C)(C)C(O)(CCc1ccc(Cl)cc1)Cn1cncn1 (stereo not given) | -7.43%
N#CCCCCC#N | -4.94%
CN=C=O | -5.29%
c1ccc(C2CO2)cc1 (stereo not given) | -1.16%
CCCCCC[N+](=O)[O-] | -3.24%
OCC(Cl)CCl (stereo not given) | -7.23%
COc1ccc(C=O)cc1 | -2.57%
Nc1ccc(Cl)c(Cl)c1 | -2.33%
CC(=O)[O-].CC(=O)[O-].CC(=O)[O-].[Cr+3] | -4.45%
CC(=O)CCC(C)=O | 2.29%
C=CC(=O)OCC(CC)CCCC (stereo not given) | -1.9%
CC(C#N)CCC#N (stereo not given) | -1.27%

Experiment: MultiTox-Fluor Cytotoxicity Assay - LYMP1-002 - Live Cells (AID 955); note: % is set by controls: 0 for no effect and ±100 for the full control effect
Conditions: LYMP1-002 lymphoblastoid live-cell protease fluorescence viability; series mostly up to 46.1 µM; viability change, negative = cytotoxic: at the top concentration
In short: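 After 16 h compound exposure at 37 C, live LYMP1-002 lymphoblastoid cells (2500/well) were quantified by cleavage of cell-permeant GF-AFC substrate, read at 405/510 nm after 60 min. Concentration-response fitted with Hill equation for AC50.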

SMILES | viability change, negative = cytotoxic
Oc1cccc(Cl)c1Cl | 3.91%
CCC/C=N/O | 7.83%
Cc1cnc[nH]1 | -11.6%
CN(C)N=O | -1.62%
COc1c(C(C)(C)C)cc([N+](=O)[O-])c(C)c1[N+](=O)[O-] | 2.91%
C=C(Cl)CCl | 0.46%
ClCCOCOCCCl | 8.44%
CC12CC1(C)C(=O)N(c1cc(Cl)cc(Cl)c1)C2=O (stereo not given) | 6.81%
CC(C)(Cl)[N+](=O)[O-] | 7.22%
Cl/C=C/Cl | -6.8%
CCCCOCC1CO1 (stereo not given) | -5.94%
O=C(O)c1cccc(Cl)c1 | 3.58%
C1CC2OC2CC1C1CO1 (stereo not given) | -12.5%
Brc1cccc(-c2ccccc2)c1 | 6.06%
Oc1c(Cl)cccc1Cl | -9.69%
ClCCOCCCl | 6.47%
CCNCC | 6.61%

SMILES | viability change, negative = cytotoxic
CC(C)C#N | -3.48%
Cl/C=C\Cl | 9.17%
CCBr | 3.27%
O=[N+]([O-])c1ccc(Cl)c(Cl)c1Cl | 6.13%
N#CCCC#N | 0.843%
Cc1ccccc1[N+](=O)[O-] | 12.2%
OCCBr | 7.44%
N#CCCCCC#N | -12.2%
CCCCCC[N+](=O)[O-] | 0.556%
OCC(Cl)CCl (stereo not given) | -5.13%
COc1ccc(C=O)cc1 | 3.21%
Nc1ccc(Cl)c(Cl)c1 | 2.77%
CC(=O)[O-].CC(=O)[O-].CC(=O)[O-].[Cr+3] | -5%
CC(=O)CCC(C)=O | -13.3%
C=CC(=O)OCC(CC)CCCC (stereo not given) | -4.3%
CC(C#N)CCC#N (stereo not given) | -8.9%
